The results in this text go back to PubChem BioAssay (NCI).

Assay in all cases: NCI-60 one-dose screen, 48 h (100 = growth as untreated, 0 = no growth, -100 = all killed)
Holding throughout (conditions): 10 µM unless noted

For test [1], the system named is HCT-15 colon.
Test [2] has as its system HT29 colon.
The subject of test [3] is SNB-75 CNS.
Test [4] relates to SNB-19 CNS.
The subject of test [5] is U251 CNS.
The test system of test [6] is PC-3 prostate.
The subject of test [7] is SK-MEL-5 melanoma.
Test [8] concerns UACC-62 melanoma.
Test [9] concerns LOX IMVI melanoma.
For test [10], the system named is SK-MEL-28 melanoma.
Test [11] has as its system SK-MEL-2 melanoma.
For test [12], the system named is EKVX NSCLC.
In test [13] the test system is UO-31 renal.
In test [14] the test system is TK-10 renal.
In test [15] the test system is ACHN renal.
Test [16] deals with CAKI-1 renal.
Test [17] concerns A498 renal.
For test [18], the system named is CCRF-CEM leukemia.
The test system of test [19] is MOLT-4 leukemia.
Test [20] has as its system SN12C renal.

The panel holds about 83,000 compounds, 20% with a hit somewhere; the sample as a whole holds those more often.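 48-hour exposure, single concentration, 96-well plates; percent growth endpoint where 0 means no net growth. Active: below 10.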 Values without a mark were called inactive. The source made the active and inactive calls.

Consider `COc1cc(-c2nc(-c3ccccc3)[nH]c2-c2ccnc(NCCCNS(=O)(=O)c3ccc(C)cc3)n2)ccc1F`, for which the growth in [1] was 62.9%; in [2] it was 69.5%; in test [3], 105%; in test [4] it was 104%; in [5], 88.6%; in test [6], 55%. For the same molecule, the growth in test [7] is 84.4%; in test [8], 97.5%; in test [9], 83.4%; in test [10] it was 101%; in test [11], 104%; in [12], 74.5%. Moreover, the growth was 78.6% in test [13]; 123% in test [14]; 84.6% in test [15]; 105% in [16]; 84.1% in test [17]; 56.9% in test [18]. In [19], the growth is 45.1%.

`COc1cc(-c2nc(-c3ccccc3)[nH]c2-c2ccnc(NCCCNS(=O)(=O)c3cccc(F)c3)n2)ccc1F`: the growth in [1] is 72.7%; in [2], 83.2%; in test [3], 112%; in test [4], 107%; in [5], 95.9%; in [6], 62.9%. Moreover, the growth is 92% in [7]; 99.8% in test [8]; 86.2% in [9]; 100% in test [10]; 105% in [11]; 80.8% in test [12]. Also, the growth is 93.8% in test [20]; 89.2% in [13]; 137% in test [14]; 88.7% in test [15]; 106% in test [16]; 66% in [18]. In test [19], the growth was 54.4%.

On to `C#C[C@]1(O)CC[C@H]2[C@@H]3CC=C4c5sc(Nc6ncccc6C)nc5CC[C@]4(C)[C@H]3CC[C@@]21C`, for which the growth in test [1] is -1.06% (active); in test [2] it was 25.4%; in test [3] it was -2.92% (active); in [4], 1.7% (active); in test [5] it was 3.14% (active); in [6], -18.4% (active). Besides, the growth in test [7] is 5.96% (active); in [8], -25.9% (active); in test [9] it was -78% (active); in [10], -78.7% (active); in test [11], -11.1% (active); in test [12] it was -10.6% (active). The growth was 40.9% in [20]; -39.8% (active) in test [13]; 40.9% in [14]; 18.1% in test [15]; -36.3% (active) in test [16]; 7.66% (active) in [18]. For the same molecule, the growth in [19] was -30.3% (active).

In the case of `Cc1[nH]c(C(=O)Nc2ccc(S(=O)(=O)N3CCCCC3)cc2OCCOCCOCCOCCOCCOCCOCCOCCOCCOc2cc(S(=O)(=O)N3CCCCC3)ccc2NC(=O)c2[nH]c(C)c3c2CCCCC3=O)c2c1C(=O)CCCC2`, the growth in test [1] is 30.9%; in test [2], 4.45% (active); in [3] it was -2.1% (active); in test [4] it was 33.3%; in [5], 24.3%; in [6], 28.8%. The growth in test [7] is 14.8%; in [8] it was -32.5% (active); in [9] it was -75.1% (active); in test [10], 35.1%; in test [11], -11.7% (active); in test [12], 44%. For the same molecule, the growth was 40.5% in test [13]; 8.54% (active) in test [14]; 67.5% in test [15]; 15.9% in [16]; -42.9% (active) in [17]; 38.4% in test [18]. In addition, in [19], the growth was 11.8%.

With `COc1ccc(/C=N/N=C(/c2ccccc2)c2ccc3nc(-c4ccc(Cl)cc4)[nH]c3c2)cc1`, the growth in test [1] was 59.7%; in [2], 65.7%; in test [3] it was 106%; in test [4], 84.2%; in test [5], 79.4%; in test [6] it was 54.7%. Also, the growth in test [7] was 81%; in [8], 91.9%; in test [9] it was 77.6%; in test [10], 88.4%; in test [11], 89.1%; in [12], 91.9%. Also, the growth was 85.4% in test [20]; 78.7% in test [13]; 81.9% in test [14]; 87.5% in test [15]; 72.4% in test [16]; 68.1% in test [18]. Besides, the growth in test [19] is 53.2%.

Consider `CC(C)NC(=O)c1cc(-c2ccc(NC(=O)Nc3ccc(F)cc3)cc2)nc2cccnc12`, for which the growth is 99.5% in [1]; 104% in [2]; 101% in [3]; 99.9% in [4]; 104% in [5]; 96.7% in test [6]. For the same molecule, the growth in test [7] was 101%; in [8] it was 96%; in [9], 98%; in [10] it was 107%; in test [11], 120%; in test [12], 102%. In addition, the growth is 103% in [20]; 92.8% in [13]; 110% in test [14]; 103% in test [15]; 95% in test [16]; 133% in [19].

Turning to `COc1ccc(/C=N/NC(=O)c2c(N)nn(C)c2Nc2ccccc2)cc1Oc1ccccc1`, the growth is 87.7% in [1]; 110% in test [2]; 88.2% in [3]; 88.4% in [4]; 93.6% in test [5]; 74.9% in [6]. Moreover, the growth is 93.8% in test [7]; 83.8% in [8]; 95.3% in test [9]; 102% in [10]; 101% in test [11]; 88.1% in test [12]. Moreover, the growth is 95.5% in [20]; 71.7% in test [13]; 102% in test [14]; 95.8% in test [15]; 86.6% in test [16]; 94.3% in test [18]. Besides, the growth in [19] is 90.4%.
